For eight compounds, Potency, activation and viability results are on record in PubChem BioAssay (NCATS).

Where “and” joins values, the source holds several entries; their conditions need not be identical. Equal values may be shown once. Results filed as inconclusive are left out. A structure can be active in one record and inactive in another. A number with no mark means an inactive call. Calls of active or inactive are those of the source. Unless noted, calls follow the shape of the dose curve; as a rule, active = well fitted curve in the direction sought with a large enough effect; inconclusive = small, poorly fitted or top-dose-only effect, or another doubt; inactive = no such curve, though single readings can be large; an effect the other way counts as inactive or inconclusive.

Experiment [1] addresses Cellular tumor antigen p53 (Homo sapiens) (UniProt P04637). The experiment can be described thus: Primary qHTS for small molecule compounds that upregulate eGFP-tagged delta133p53alpha (in N-terminal) cells. (AID 2060322). Also: nearly all actives have a fitted effect of over 75% in size. Also: potency is read from the fitted curve at half-maximal effect.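 As to activation: 0% = DMSO vehicle and 100% = reference activator.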 Conditions: NCI-H358 eGFP-delta133p53alpha fluorescence, 24 h; activation: hits give high values. The method, boiled down:
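NCI-H358 cells pre-induced 24 h with 10 ng/ml doxycycline to express N-terminal eGFP-delta133p53alpha, then dosed 24 h at 37C without doxycycline; fixed, Hoechst-stained, GFP intensity by laser scanning cytometry, normalized to DMSO (0%) and 57.5 uM 5-azacytidine (100%).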
(In general: Quantitative high-throughput screening tests each substance at several concentrations.)

Experiment [2] in a line: BET inhibitor-based combinations targeting novel dependencies in MECOM-rearranged (r) AML: SET-2 cell line (AID 2202231).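 Also: plate controls were DMSO treated cells for no effect and wells without cells for full effect; nearly all actives have a fitted effect of over 35% in size.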 Conditions: SET-2 AML cells viability, CellTiter-Glo luminescence, 48 h; viability: hits give low values, concentration not given here. The method in brief: (§1)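 Here, 11-point titrations of each agent were applied to 500 seeded cells and incubated 48 hr; CellTiter-Glo signal, scaled against DMSO and empty wells, was integrated as AUC, then Z-scored within the individual line.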
A general note: Cellular ATP, detected with luciferase, serves as a proxy for viable cell number.

Experiment [3] can be described thus: BET inhibitor-based combinations targeting novel dependencies in MECOM-rearranged (r) AML: MV-4-11 cell line (AID 2202233).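 Also: plate controls were DMSO for no effect and blank wells for full effect; nearly all actives have a fitted effect of over 45% in size.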 The conditions noted are these: MV-4-11 AML viability, CellTiter-Glo luminescence, 48 h; series mostly up to 46 µM. The method, boiled down: (§2)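 Normalized to DMSO and empty-well controls, the luminescence data from CellTiter-Glo after 48 hr drug exposure were fitted across 11 concentrations. Reported metrics are area under the dose-response curve and its Z-transformed form.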

Experiment [4] can be described thus: BET inhibitor-based combinations targeting novel dependencies in MECOM-rearranged (r) AML: HNT-34 cell line (AID 2202234).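 Also: plate controls were vehicle wells for no effect and cell-free wells for full effect; nearly all actives have a fitted effect of over 35% in size.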 Conditions: HNT-34 AML viability, CellTiter-Glo luminescence, 48 h; series mostly up to 46 µM. The method in brief: as §2
Experiment [5] can be described thus: BET inhibitor-based combinations targeting novel dependencies in MECOM-rearranged (r) AML: AML-191 cell line (AID 2202236;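 also: plate controls were vehicle wells for no effect and wells without cells for full effect; nearly all actives have a fitted effect of over 35% in size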). The conditions noted are these: AML-191 viability, CellTiter-Glo luminescence, 48 h; series mostly up to 46 µM. The method, boiled down:
as §1

A short description of experiment [6]: BET inhibitor-based combinations targeting novel dependencies in MECOM-rearranged (r) AML: AML-194 cell line (AID 2202237;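 also: plate controls were vehicle wells for no effect and wells without cells for full effect; nearly all actives have a fitted effect of over 40% in size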). The conditions noted are these: AML-194 (MECOM-r AML) viability, CellTiter-Glo, 48 h; series mostly up to 46 µM. The method in brief: as §1
In experiment [7] the target is Cellular tumor antigen p53 (Homo sapiens) (UniProt P04637). The experiment can be described thus: Primary qHTS for small molecule compounds that upregulate eGFP-tagged delta133p53alpha (in C-terminal) cells. (AID 2060324).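 Also: 0% = DMSO wells and 100% = 57.5 µM 5-azacytidine.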 The conditions noted are these: NCI-H358 delta133p53alpha-eGFP (C-terminal tag), GFP fluorescence imaging, 24 h; series mostly up to 57.5 µM. The method in brief: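 In this qHTS, GFP-tagged delta133p53alpha levels are measured in fixed NCI-H358 cells after 24 h compound exposure at 37 °C. The cells are pre-induced with 100 ng/ml doxycycline, and signal is normalized to DMSO-treated wells as 0%.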

Experiment [8] concerns the target Aldehyde dehydrogenase, mitochondrial (Homo sapiens) (UniProt P05091). Briefly: qHTS for Inhibitors of the Aldehyde Dehydrogenase Family (ALDH2) Validation screens (AID 2061302; active = well fitted inhibition curve with a large enough effect; title and protocol of this record describe different tests;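 also: plate controls were DMSO vehicle for no effect and maximal DPI positive control response for full effect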). Conditions: ALDH inhibition qHTS; series mostly up to 42.6 µM.

Sequence of Cellular tumor antigen p53 (Homo sapiens) (P04637 whole entry, looked up): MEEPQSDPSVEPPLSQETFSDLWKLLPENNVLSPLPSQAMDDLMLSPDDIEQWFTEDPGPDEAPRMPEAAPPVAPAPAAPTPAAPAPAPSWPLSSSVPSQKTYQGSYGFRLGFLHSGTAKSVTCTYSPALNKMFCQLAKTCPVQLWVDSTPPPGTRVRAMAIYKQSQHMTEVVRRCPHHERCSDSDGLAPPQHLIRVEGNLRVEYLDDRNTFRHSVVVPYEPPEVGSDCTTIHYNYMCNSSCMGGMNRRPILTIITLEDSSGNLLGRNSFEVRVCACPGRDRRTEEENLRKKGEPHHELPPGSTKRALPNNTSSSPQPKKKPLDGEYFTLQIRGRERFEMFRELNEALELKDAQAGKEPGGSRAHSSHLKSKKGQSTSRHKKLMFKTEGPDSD

Take `O=C(NCC1CCCCN1)c1cc(OCC(F)(F)F)ccc1OCC(F)(F)F` (configuration not stated): the Potency in experiment [1] was 27.3 µM (active). The activation in experiment [1] was 9.6%. The viability (as a rule, a read-out of living cells in per cent, often relative to untreated cells) in experiment [2] was 112%. In addition, the Potency result in experiment [3], in experiment [4], in experiment [5] and in experiment [6] was “inactive” each time.

Regarding `COc1cc(C(=O)OCCCN2CCCN(CCCOC(=O)c3cc(OC)c(OC)c(OC)c3)CC2)cc(OC)c1OC`, in experiment [1], the activation is -3.95% and -82%. Besides, the Potency entry in experiment [7] and in experiment [8] was “inactive” each time.

As for `CC1=C(CC(=O)O)c2cc(F)ccc2/C1=C\c1ccc(S(C)=O)cc1` (configuration not stated), the activation in experiment [1] was 19.2% and 25%. The Potency entry in experiment [7] was “inactive”.

On to `O=c1cc(-c2ccccc2)oc2c(O)c(O)ccc12`, for which the activation in experiment [1] is -43.5%. Besides, in experiment [7], the Potency result is “inactive”.

Consider `O=C(OCCN1CCOCC1)C1(c2ccccc2)CCCCC1`, for which the activation in experiment [1] was -19.6%. Further, in experiment [7], the Potency result was “inactive”.

With `NC1(C(=O)O)CC1`, in experiment [1], the activation is -6.03%. The Potency result in experiment [7] was “inactive”.

On to `NNc1nncc2ccccc12`, for which, in experiment [1], the activation is 19.2% and 11.4% and 5.29%. In addition, in experiment [7], the Potency entry is “inactive”.

Consider `C=CC1(C)CC(=O)C2(O)C(C)(O1)C(OC(C)=O)C(O)C1C(C)(C)CCC(O)C12C` (configuration not stated), for which the activation in experiment [1] is -19.1%. In addition, the Potency result in experiment [7] is “inactive”.
